Test results reported in PubChem BioAssay (Tox21).
Inconclusive results are not listed. Active and inactive are the calls of the source. Unless noted, calls follow the shape of the dose curve; as a rule, active = well fitted curve in the direction sought with a large enough effect in the repeat runs; inconclusive = weak or mixed curves; inactive = no such curve, though single readings can be large; an effect the other way counts as inactive or inconclusive.

Key:
[1] = qHTS assay for small molecule agonists of the p53 signaling pathway (AID 651631; calls by dose curve; also: nearly all actives have a fitted effect of over 15% in size)
Method in brief: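 Readout was fluorescence from the LiveBLAzer FRET substrate, applied for 2 h at room temperature after 16 h compound exposure at 37 °C. Cells were the p53RE-bla HCT-116 line, with beta-lactamase driven by p53 response elements.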

[2] = qHTS assay for small molecules that induce genotoxicity in human embryonic kidney cells expressing luciferase-tagged ATAD5 (AID 651632); also: nearly all actives have a fitted effect of over 15% in size
Method in brief: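 Reporter cells (HEK293T) express luciferase-tagged ATAD5, a protein that accumulates after DNA damage. Treat 16 hr at 37C/5% CO2, add Amplite, wait 30 min at RT, and read luminescence.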

[3] = qHTS assay for small molecule agonists of the p53 signaling pathway - cell viability (AID 651633; calls by dose curve; also: series mostly up to about 83 µM; nearly all actives have a fitted effect of over 30% in size)
Method in brief: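 p53RE-bla cells, seeded at 4,000 per well and rested 5 h at 37 C/5% CO2, received compounds in DMSO for 16 h at 37 C. CellTiter-Glo was then added, and luminescence was read after 30 min at room temperature to gauge cytotoxicity.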

[4] = qHTS assay for small molecules that induce genotoxicity in human embryonic kidney cells expressing luciferase-tagged ATAD5 - cell viability (AID 651634; calls by dose curve; also: nearly all actives have a fitted effect of over 25% in size)
Method in brief: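 Seeding of 2,000 HEK293T ATAD5-luciferase cells per well preceded pin-tool compound transfer. Plates sat 15.5 hr at 37C under 5% CO2, then fluorescence was read after 30 min with CellTiter-Fluor.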

[5] = qHTS assay for small molecule disruptors of the mitochondrial membrane potential - cell viability (AID 720634; calls by dose curve;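 also: human HepG2 liver cancer cells; series mostly up to about 83 µM; nearly all actives have a fitted effect of over 20% in size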)
Method in brief: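 Measuring cytotoxicity alongside mitochondrial potential, the screen quantified ATP by luminescence in HepG2 cells after 1 hr compound incubation and a 30 min room-temperature CellTiter-Glo step.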

[6] = qHTS assay for small molecule disruptors of the mitochondrial membrane potential (AID 720635)
Method in brief: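 HepG2 cells (2,000/well) attached overnight at 37C, then took compound for 1 hr at 37C, 5% CO2. Mito-MPS dye was added for 30 min; fluorescence was read at 490/535 nm (monomers) and 540/590 nm (aggregates).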

[7] = qHTS assay to test for compound auto fluorescence at 590 nm (red) in HepG2 cells (AID 720674)
Method in brief: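 Compound auto-fluorescence is scored relative to Rose Bengal sodium, measured at 540/590 nm in live HepG2 cultures after 1 hr compound contact (37 C, 5% CO2).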

[8] = qHTS assay to test for compound auto fluorescence at 535 nm (green) in HepG2 cells (AID 720675)
[9] = qHTS assay to test for compound auto fluorescence at 460 nm (blue) in HEK293 cells (AID 720678)
Method in brief: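 HEK293 cells (2,000 per well, medium with 10% dialyzed FBS) attached for 4-5 hr at 37C, then received compound and stood overnight at 37C, 5% CO2. Blue fluorescence was read at Ex/Em 405/460 nm and expressed relative to triamterene.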

[10] = qHTS assay to test for compound auto fluorescence at 535 nm (green) in HEK293 cells (AID 720680)
[11] = qHTS assay to test for compound auto fluorescence at 460 nm (blue) in HEK293 cell free culture (AID 720681)
Method in brief: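 Test compounds were pinned into cell-free culture medium (DMEM with 10% FBS) and fluorescence was read directly at Ex/Em 405/460 nm. Signals were expressed as fluorescence equivalents of triamterene, with DMSO vehicle as control.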

[12] = qHTS assay to test for compound auto fluorescence at 535 nm (green) in HEK293 cell free culture (AID 720682)
Method in brief: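 Compounds were pin-transferred into cell-free DMEM with 10% FBS, and green fluorescence was read at excitation 485 nm and emission 535 nm. Intensities were expressed as fluorescein-equivalent values.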

[13] = qHTS assay to test for compound auto fluorescence at 590 nm (red) in HEK293 cell free culture (AID 720683)
Method in brief: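 Tox21 10K library compounds were pinned into cell-free DMEM with 10% FBS and fluorescence was read at excitation 540 nm. Activity is expressed as Rose Bengal sodium equivalency.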

[14] = qHTS assay to test for compound auto fluorescence at 590 nm (red) in HepG2 cell free culture (AID 720684)
Method in brief: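 Measured in medium alone (MEM containing 10% FBS) following pintool addition of compound; emission at 590 nm with 540 nm excitation, referenced to Rose Bengal sodium.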

[15] = qHTS assay to test for compound auto fluorescence at 460 nm (blue) in HepG2 cell free culture (AID 720685)
Method in brief: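 Compound (23 nL) or DMSO pinned into cell-free MEM with 10% FBS; blue fluorescence read at 405/460 nm excitation/emission, expressed as auto-fluorescence equivalency to triamterene.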

[16] = qHTS assay to test for compound auto fluorescence at 535 nm (green) in HepG2 cell free culture (AID 720686)
[17] = qHTS assay to test for compound auto fluorescence at 460 nm (blue) in HepG2 cells (AID 720687)
Method in brief: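 Cells (2,000/well in MEM with 10% FBS) attached overnight at 37 C, then were exposed to compound or DMSO for 1 hr at 37 C, 5% CO2. Fluorescence read at Ex/Em 405/460 nm, expressed as triamterene-equivalent signal.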

[18] = target: Glucocorticoid receptor (Homo sapiens) (UniProt P04150); assay: qHTS assay to identify small molecule agonists of the glucocorticoid receptor (GR) signaling pathway (AID 720691; active = well fitted activation curve with a large enough effect in the signal ratio in the repeat runs, not every such curve was filed as active; the % refers to the signal ratio)
Glucocorticoid receptor (Homo sapiens), sequence (P04150 whole entry, looked up): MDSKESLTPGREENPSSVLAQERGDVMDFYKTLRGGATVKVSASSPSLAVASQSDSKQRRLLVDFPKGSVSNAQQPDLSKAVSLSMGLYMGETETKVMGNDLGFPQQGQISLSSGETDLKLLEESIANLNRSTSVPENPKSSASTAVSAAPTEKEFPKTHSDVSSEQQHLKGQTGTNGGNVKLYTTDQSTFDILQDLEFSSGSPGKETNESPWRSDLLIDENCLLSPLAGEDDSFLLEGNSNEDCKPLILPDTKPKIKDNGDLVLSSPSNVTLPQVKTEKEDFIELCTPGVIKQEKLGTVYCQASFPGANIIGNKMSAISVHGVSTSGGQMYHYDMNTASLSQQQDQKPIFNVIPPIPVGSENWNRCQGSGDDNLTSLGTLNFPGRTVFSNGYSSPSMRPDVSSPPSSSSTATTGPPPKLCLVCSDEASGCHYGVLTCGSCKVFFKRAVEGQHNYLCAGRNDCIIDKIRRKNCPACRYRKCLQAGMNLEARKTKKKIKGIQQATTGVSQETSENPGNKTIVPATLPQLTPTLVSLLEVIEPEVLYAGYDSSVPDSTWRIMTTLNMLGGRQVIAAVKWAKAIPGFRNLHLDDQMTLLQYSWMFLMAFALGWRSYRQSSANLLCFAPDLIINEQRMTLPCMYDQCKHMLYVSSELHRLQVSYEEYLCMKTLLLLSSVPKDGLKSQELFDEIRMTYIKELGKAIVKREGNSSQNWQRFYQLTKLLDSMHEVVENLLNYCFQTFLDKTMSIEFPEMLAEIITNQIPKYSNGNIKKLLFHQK
Method in brief: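 Reporter read-out: fluorescence intensity following 2 h room-temperature LiveBLAzer B/G FRET substrate loading. Prior step: GR-bla HeLa cells held 4 h, then treated 18 h at 37 C.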

[19] = target: Glucocorticoid receptor (Homo sapiens) (UniProt P04150); assay: qHTS assay to identify small molecule antagonists of the glucocorticoid receptor (GR) signaling pathway (AID 720692; active = well fitted inhibition curve with a large enough effect in the signal ratio in the repeat runs, not every such curve was filed as active; the % refers to the signal ratio)
Method in brief: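 Dexamethasone (5 nM final) stimulated a stably integrated GRE-beta-lactamase reporter in HeLa cells during 18 h co-incubation with compounds; signal was quantified as fluorescence intensity of B/G FRET substrate after 2 h.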

[20] = qHTS assay to test for compound auto fluorescence at 590 nm (red) in HEK293 cells (AID 720679)
Method in brief: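 HEK293 cells (2,000/well, medium with 10% dialyzed FBS) attached for 4-5 hr at 37C, received 23 nL compound and were incubated overnight at 37C, 5% CO2. Red fluorescence was then read at 540/590nm Ex/Em, referenced to Rose Bengal sodium.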
% is scaled to controls: 0 for no effect and ±100 for the full control effect.

CCCO[Si](OCCC)(OCCC)OCCC
inactive: Potency [1] | Potency [2] | Potency [3] | Potency [4] | outcome [5] | Potency [6] | outcome [7] | outcome [8] | outcome [9] | outcome [10] | outcome [11] | outcome [12] | outcome [13] | outcome [14] | outcome [15] | outcome [16] | outcome [17] | Potency [18] | Potency [19]

CC(COc1ccccc1)NN (stereo not given)
inactive: Potency [1] | Potency [2] | Potency [3] | Potency [4] | outcome [5] | Potency [6] | outcome [7] | outcome [8] | outcome [9] | outcome [20] | outcome [10] | outcome [11] | outcome [12] | outcome [13] | outcome [14] | outcome [15] | outcome [17] | Potency [18] | Potency [19]

CCN(C=O)CC
inactive: Potency [1] | Potency [2] | Potency [3] | Potency [4] | outcome [5] | Potency [6] | outcome [7] | outcome [8] | outcome [9] | outcome [20] | outcome [10] | outcome [11] | outcome [12] | outcome [13] | outcome [14] | outcome [15] | outcome [16] | outcome [17] | Potency [18] | Potency [19]

CCCC(C)C(=O)OCC (stereo not given)
inactive: Potency [1] | Potency [2] | Potency [3] | Potency [4] | outcome [5] | Potency [6] | outcome [7] | outcome [8] | outcome [20] | outcome [10] | outcome [11] | outcome [12] | outcome [13] | outcome [14] | outcome [15] | outcome [16] | outcome [17] | Potency [18] | Potency [19]

NCCCC[C@H](N[C@@H](CCc1ccccc1)C(=O)O)C(=O)N1CCC[C@H]1C(=O)O
inactive: Potency [1] | Potency [2] | Potency [3] | Potency [4] | outcome [5] | Potency [6] | fluorescence, relative to Rose Bengal [7] 0.575% [at 18.6 µM] | fluorescence, % of fluorescein control [8] -0.177% [at 18.6 µM] | fluorescence, % of triamterene [9] -0.377% [at 18.6 µM] | fluorescence, % of fluorescent control [20] -0.247% [at 18.6 µM] | fluorescence, % of fluorescein [10] -0.012% [at 18.6 µM] | fluorescence, % of fluorescent control [11] -0.095% [at 18.6 µM] | activity change [12] -0.028% [at 18.6 µM] | fluorescence, % of fluorescent control [13] 0.14% [at 18.6 µM] | fluorescence, % of Rose Bengal [14] -0.221% [at 18.6 µM] | fluorescence, % of fluorescent control [15] -0.005% [at 18.6 µM] | fluorescence, % of fluorescein control [16] -0.127% [at 18.6 µM] | fluorescence, % of fluorescent control [17] 0.0286% [at 18.6 µM] | Potency [18] | Potency [19]

CC/C=C\CCOC(C)OCC (stereo not given)
inactive: Potency [1] | Potency [2] | Potency [3] | Potency [4] | outcome [5] | Potency [6] | outcome [7] | outcome [8] | outcome [9] | outcome [20] | outcome [10] | outcome [11] | outcome [12] | outcome [13] | outcome [14] | outcome [15] | outcome [16] | outcome [17] | Potency [18] | Potency [19]

CC(C)(CCC(=O)O)C(=O)O
inactive: Potency [1] | Potency [2] | Potency [3] | Potency [4] | outcome [5] | Potency [6] | outcome [7] | outcome [9] | outcome [20] | outcome [10] | outcome [11] | outcome [12] | outcome [13] | outcome [14] | outcome [15] | outcome [16] | outcome [17] | Potency [18] | Potency [19]

CO[C@@]1(NC(=O)CSC[C@@H](N)C(=O)O)C(=O)N2C(C(=O)O)=C(CSc3nnnn3C)CS[C@@H]21
inactive: Potency [1] | Potency [2] | Potency [3] | Potency [4] | outcome [5] | Potency [6] | outcome [7] | outcome [8] | outcome [9] | outcome [10] | outcome [11] | outcome [12] | outcome [13] | outcome [14] | outcome [15] | outcome [16] | outcome [17]

C[N+]1(CC2COC(c3ccccc3)(c3ccccc3)O2)CCCCC1 (stereo not given)
inactive: Potency [1] | Potency [2] | Potency [3] | Potency [4] | outcome [5] | Potency [6] | outcome [7] | outcome [9] | outcome [20] | outcome [10] | outcome [11] | outcome [12] | outcome [13] | outcome [14] | outcome [15] | outcome [16] | outcome [17] | Potency [19]

O=C(c1ccccc1)C1(O)CCCCC1
inactive: Potency [1] | Potency [2] | Potency [3] | Potency [4] | outcome [5] | Potency [6] | outcome [7] | outcome [9] | outcome [20] | outcome [10] | outcome [11] | outcome [12] | outcome [13] | outcome [15] | outcome [16] | outcome [17]

CC(CC=O)CC(C)(C)C (stereo not given)
inactive: Potency [1] | Potency [2] | Potency [3] | Potency [4] | outcome [5] | Potency [6] | outcome [7] | outcome [9] | outcome [10] | outcome [11] | outcome [12] | outcome [13] | outcome [14] | outcome [15] | outcome [16] | outcome [17]

O=S(=O)(O)c1cccc2ccccc12
inactive: Potency [1] | Potency [2] | Potency [3] | Potency [4] | outcome [5] | Potency [6] | outcome [7] | outcome [9] | outcome [20] | outcome [10] | outcome [11] | outcome [12] | outcome [13] | outcome [14] | outcome [15] | outcome [16] | outcome [17] | Potency [18]

CO/N=C(\C(=O)N[C@@H]1C(=O)N2C(C(=O)O)=C(CSc3nc(=O)c(O)nn3C)CS[C@H]12)c1csc(N)n1
inactive: Potency [1] | Potency [2] | Potency [3] | Potency [4] | outcome [5] | Potency [6] | outcome [7] | outcome [8] | outcome [9] | outcome [20] | outcome [10] | outcome [11] | outcome [12] | outcome [13] | outcome [14] | outcome [15] | outcome [16] | Potency [18] | Potency [19]
